Measured values reported in the supplement of paper PMC4466140.

B1: unnamed (peptide)
chain: APKHAPPPVPNETDN

These binders were tested against ScBbc1 (assay: SPOT peptide array binding signal intensity (averaged, normalized) (arbitrary units (background-subtracted, floor 0; scale differs between SH3 domains)); higher = stronger binding of the SH3 domain to the peptide).
Procedure, shortened: (§1)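 Binding signal refers to normalized, background-subtracted spot intensity averaged over replicates, expressed in arbitrary units that differ between domains. GST-fused SH3 domains from four yeast species were incubated at 10 μg/ml overnight at 4°C on cellulose membranes of synthetic 15-mer peptides with cysteines replaced by serines. Bound protein was detected with anti-GST antibody, an HRP anti-mouse secondary and luminol, and quantified with Genespotter.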

| Binder | SPOT peptide array binding signal intensity |
| --- | --- |
| B1 | ≤ 0 |

These binders were tested against ScBem1-D1 in the same assay as above.
Procedure, shortened: as §1

| Binder | SPOT peptide array binding signal intensity |
| --- | --- |
| B1 | ≤ 0 |

Each binder was assayed against ScBzz1-D1 in the same assay as above.
Procedure, shortened: as §1

| Binder | SPOT peptide array binding signal intensity |
| --- | --- |
| B1 | 618 |

Each binder was assayed against ScBzz1-D2 in the same assay as above.
Procedure, shortened: as §1

| Binder | SPOT peptide array binding signal intensity |
| --- | --- |
| B1 | ≤ 0 |

The binders below were run against ScCyk3 in the same assay as above.
Procedure, shortened: as §1

| Binder | SPOT peptide array binding signal intensity |
| --- | --- |
| B1 | ≤ 0 |

The binders below were run against ScFus1 in the same assay as above.
Procedure, shortened: as §1

| Binder | SPOT peptide array binding signal intensity |
| --- | --- |
| B1 | ≤ 0 |

These binders were tested against ScHof1 in the same assay as above.
Procedure, shortened: as §1

| Binder | SPOT peptide array binding signal intensity |
| --- | --- |
| B1 | ≤ 0 |

These binders were tested against ScHse1 in the same assay as above.
Procedure, shortened: as §1

| Binder | SPOT peptide array binding signal intensity |
| --- | --- |
| B1 | ≤ 0 |

What follows are binders tested against ScLsb1 in the same assay as above.
Procedure, shortened: as §1

| Binder | SPOT peptide array binding signal intensity |
| --- | --- |
| B1 | ≤ 0 |

What follows are binders tested against ScLsb2 in the same assay as above.
Procedure, shortened: as §1

| Binder | SPOT peptide array binding signal intensity |
| --- | --- |
| B1 | ≤ 0 |

Each binder was assayed against ScLsb3 in the same assay as above.
Procedure, shortened: as §1

| Binder | SPOT peptide array binding signal intensity |
| --- | --- |
| B1 | ≤ 0 |

The binders below were run against ScLsb4 in the same assay as above.
Procedure, shortened: as §1

| Binder | SPOT peptide array binding signal intensity |
| --- | --- |
| B1 | ≤ 0 |

The binders below were run against ScMyo3 in the same assay as above.
Procedure, shortened: as §1

| Binder | SPOT peptide array binding signal intensity |
| --- | --- |
| B1 | 1380 |

These binders were tested against ScMyo5 in the same assay as above.
Procedure, shortened: as §1

| Binder | SPOT peptide array binding signal intensity |
| --- | --- |
| B1 | 1230 |

What follows are binders tested against ScNbp2 in the same assay as above.
Procedure, shortened: as §1

| Binder | SPOT peptide array binding signal intensity |
| --- | --- |
| B1 | ≤ 0 |

These binders were tested against ScPex13 in the same assay as above.
Procedure, shortened: as §1

| Binder | SPOT peptide array binding signal intensity |
| --- | --- |
| B1 | ≤ 0 |

Each binder was assayed against ScRvs167 in the same assay as above.
Procedure, shortened: as §1

| Binder | SPOT peptide array binding signal intensity |
| --- | --- |
| B1 | ≤ 0 |

These binders were tested against ScSho1 in the same assay as above.
Procedure, shortened: as §1

| Binder | SPOT peptide array binding signal intensity |
| --- | --- |
| B1 | ≤ 0 |

Each binder was assayed against ScSla1-D1-D2 in the same assay as above.
Procedure, shortened: as §1

| Binder | SPOT peptide array binding signal intensity |
| --- | --- |
| B1 | ≤ 0 |

Each binder was assayed against ScSla1-D3 in the same assay as above.
Procedure, shortened: as §1

| Binder | SPOT peptide array binding signal intensity |
| --- | --- |
| B1 | ≤ 0 |

What follows are binders tested against SpAbp1-D1 in the same assay as above.
Procedure, shortened: as §1

| Binder | SPOT peptide array binding signal intensity |
| --- | --- |
| B1 | ≤ 0 |

These binders were tested against SpBbc1 in the same assay as above.
Procedure, shortened: as §1

| Binder | SPOT peptide array binding signal intensity |
| --- | --- |
| B1 | ≤ 0 |

What follows are binders tested against SpBzz1-D1 in the same assay as above.
Procedure, shortened: as §1

| Binder | SPOT peptide array binding signal intensity |
| --- | --- |
| B1 | ≤ 0 |

What follows are binders tested against SpBzz1-D2 in the same assay as above.
Procedure, shortened: as §1

| Binder | SPOT peptide array binding signal intensity |
| --- | --- |
| B1 | ≤ 0 |

Each binder was assayed against SpCyk3 in the same assay as above.
Procedure, shortened: as §1

| Binder | SPOT peptide array binding signal intensity |
| --- | --- |
| B1 | ≤ 0 |

These binders were tested against SpHof1 in the same assay as above.
Procedure, shortened: as §1

| Binder | SPOT peptide array binding signal intensity |
| --- | --- |
| B1 | ≤ 0 |

The binders below were run against SpHof1-2 in the same assay as above.
Procedure, shortened: as §1

| Binder | SPOT peptide array binding signal intensity |
| --- | --- |
| B1 | ≤ 0 |

The binders below were run against SpHof1-3 in the same assay as above.
Procedure, shortened: as §1

| Binder | SPOT peptide array binding signal intensity |
| --- | --- |
| B1 | ≤ 0 |

These binders were tested against SpHse1 in the same assay as above.
Procedure, shortened: as §1

| Binder | SPOT peptide array binding signal intensity |
| --- | --- |
| B1 | 140 |

These binders were tested against SpLsb1 in the same assay as above.
Procedure, shortened: as §1

| Binder | SPOT peptide array binding signal intensity |
| --- | --- |
| B1 | ≤ 0 |

Each binder was assayed against SpLsb4 in the same assay as above.
Procedure, shortened: as §1

| Binder | SPOT peptide array binding signal intensity |
| --- | --- |
| B1 | ≤ 0 |

These binders were tested against SpMyo1 in the same assay as above.
Procedure, shortened: as §1

| Binder | SPOT peptide array binding signal intensity |
| --- | --- |
| B1 | 691 |

What follows are binders tested against SpNbp2 in the same assay as above.
Procedure, shortened: as §1

| Binder | SPOT peptide array binding signal intensity |
| --- | --- |
| B1 | ≤ 0 |

The binders below were run against SpPex13 in the same assay as above.
Procedure, shortened: as §1

| Binder | SPOT peptide array binding signal intensity |
| --- | --- |
| B1 | ≤ 0 |

The binders below were run against SpRvs167 in the same assay as above.
Procedure, shortened: as §1

| Binder | SPOT peptide array binding signal intensity |
| --- | --- |
| B1 | 2.5 |

What follows are binders tested against SpSla1-D1-D2 in the same assay as above.
Procedure, shortened: as §1

| Binder | SPOT peptide array binding signal intensity |
| --- | --- |
| B1 | ≤ 0 |

These binders were tested against SpSla1-D3 in the same assay as above.
Procedure, shortened: as §1

| Binder | SPOT peptide array binding signal intensity |
| --- | --- |
| B1 | ≤ 0 |
